Experimental findings from PubChem BioAssay (NCATS) are described below.

Results filed as inconclusive are left out. A number with no mark means an inactive call. The source made the active and inactive calls. Calls follow the shape of the full dose curve.
% is scaled to controls: 0 for no effect and ±100 for the full control effect.

For this assay, the target named is Nucleoprotein (Lymphocytic choriomeningitis virus (strain Armstrong)) (UniProt P09992). In words: qHTS for Inhibitors of the Functional Ribonucleoprotein Complex (vRNP) of Lymphocytic Choriomeningitis Arenaviruses (LCMV): LCMV Primary Screen - GLuc reporter signal (AID 1347086). Also: nearly all actives have a fitted effect of over 70% in size. The settings on record: LCMV minigenome vRNP cell assay, Gaussia luciferase reporter; series mostly up to 57.5 µM; activity change, negative = inhibition: at the top concentration.
Chain of Nucleoprotein (Lymphocytic choriomeningitis virus (strain Armstrong)) (P09992 whole entry, looked up): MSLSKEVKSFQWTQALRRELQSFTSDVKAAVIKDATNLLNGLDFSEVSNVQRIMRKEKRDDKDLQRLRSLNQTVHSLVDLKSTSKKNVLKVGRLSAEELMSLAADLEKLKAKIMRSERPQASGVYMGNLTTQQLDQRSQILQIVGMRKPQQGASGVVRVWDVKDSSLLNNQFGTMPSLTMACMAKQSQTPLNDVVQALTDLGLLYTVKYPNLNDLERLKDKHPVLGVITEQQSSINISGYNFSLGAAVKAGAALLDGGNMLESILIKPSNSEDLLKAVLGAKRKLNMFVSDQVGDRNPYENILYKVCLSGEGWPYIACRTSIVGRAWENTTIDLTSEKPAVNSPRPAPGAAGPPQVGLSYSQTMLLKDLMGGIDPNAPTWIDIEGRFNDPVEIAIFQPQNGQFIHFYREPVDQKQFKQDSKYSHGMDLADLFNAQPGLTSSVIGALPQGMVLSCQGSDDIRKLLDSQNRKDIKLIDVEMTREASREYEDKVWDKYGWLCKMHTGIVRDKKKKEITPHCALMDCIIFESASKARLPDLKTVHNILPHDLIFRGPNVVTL
Consider `COc1cc(C(O)CN)ccc1O` (configuration not stated), for which the Potency result was “inactive”.

For `NC(=O)CN1CC(O)CC1=O` (configuration not stated), the “activity change, negative = inhibition” value was 24.1%. With `O=C(Cc1ccc(Cl)c(Cl)c1)N1CCCCC1CN1CCCC1` (configuration not stated), the “activity change, negative = inhibition” value is 12.3%. The same measure, in the same setting: in the case of `NCc1cc(=O)[nH]o1` it was 12.2%. On to `C[C@]12CCC3C(CC[C@H]4C[C@H](O)CC[C@]34C)C1CC[C@@H]2C(=O)CO` (some centres not stated), for which the Potency result was “inactive”. Consider `NC1CCc2cc(O)c(O)cc2C1` (configuration not stated), for which the “activity change, negative = inhibition” value is 12.5%. For `CNCCc1ccc(O)c(O)c1`, the Potency result is “inactive”. For `O=C(O)Cc1cnc[nH]1`, the “activity change, negative = inhibition” value is -1.46%. On to `NC(N)=NOCCC(N)C(=O)O` (configuration not stated), for which the Potency entry is “inactive”. Still for that read-out and setting: the result for `O=C(O)CC[N+](=O)[O-]` reads “inactive”.

On to `C[C@@H](N)Cc1cnc[nH]1`, for which the “activity change, negative = inhibition” value was 18.3%.

For `CC(=O)NCCc1c[nH]c2ccccc12`, the Potency entry was “inactive”. Turning to `CCCCc1ccc(C(=O)O)nc1`, the “activity change, negative = inhibition” value is 27.9%.

Turning to `Cn1cnc(CCN)c1`, the Potency result is “inactive”. With `CC(C)Oc1cccnc1N(C)C1CCN(Cc2ccccc2)CC1`, the “activity change, negative = inhibition” value was -3.48%.

Consider `NCCc1c[nH]c2ccc(O)cc12`, for which the Potency result is “inactive”. Same read-out and setting: in the case of `CNCCc1c[nH]c2ccc(O)cc12` it was “inactive”. As to `CS(=N)(=O)CC[C@H](N)C(=O)O` (some centres not stated), the Potency entry was “inactive”.

`CCCN(CCC)C1CCc2ccc(O)cc2C1` (configuration not stated): the “activity change, negative = inhibition” value was 21.5%. In the case of `Clc1cnc(Oc2ccc(Oc3ncc(Cl)cc3Cl)cc2)c(Cl)c1`, the “activity change, negative = inhibition” value is 12.3%. Same read-out and setting: the result for `c1ccc2sc(C3(N4CCCCC4)CCCCC3)cc2c1` reads -12.7%; that for `c1ccc(C2(c3ccccc3)CC2C2=NCCN2)cc1` (configuration not stated), -24.9%. Regarding `C[C@]12N[C@H](Cc3ccccc31)c1ccccc12`, the “activity change, negative = inhibition” value is -4.31%. `Cc1nccc2c1[nH]c1ccccc12`: the “activity change, negative = inhibition” value is 14.8%. Still for that read-out and setting: the result for `S=C(NC1CCCCC1)N1CCC(c2cnc[nH]2)CC1` reads 1.03%. Regarding `NC(CP(=O)(O)O)C(=O)O` (configuration not stated), the Potency entry was “inactive”. For `C=CCN1CC[C@]23CCCCC2[C@H]1Cc1ccc(O)cc13` (some centres not stated), the “activity change, negative = inhibition” value was 12%.
